Laboratory results published in PubChem BioAssay AID1822 (The Scripps Research Institute Molecular Screening Center, 2009).
In all, about 290,000 compounds went through this assay and about 3,500 (1.2%) were called active.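 How the source made its calls: active means inhibition above the campaign mean inhibition over all tested compounds plus 3 SD (cut at about 28% in these data); inactive means the rest.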 The entries come from a sample that favours actives as a whole.

These compounds were tested on M18 aspartyl aminopeptidase (Plasmodium falciparum 3D7) (assay: inhibition of P. falciparum M18 aminopeptidase – biochemical, QFRET, recombinant enzyme, primary screen (AID 1822;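 further: 0% = plate median of test compound wells and 100% = 2 mM ZnCl2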)). Details: recombinant PfM18AAP, H-Glu-NHMec fluorogenic cleavage; at 7.35 µM; active compounds read high.
With `Cc1ccc(-n2[nH]c(C)c(/C=N/NC(=O)c3cccc([N+](=O)[O-])c3)c2=O)cc1C` the inhibition was 1.83% (inactive). With `CN(CCC1CCOCC1)C(=O)CC1C(=O)NCCN1Cc1cccc(F)c1` (configuration not stated) the inhibition was 6.55% (inactive). With `CC(C)=CCN1CCN(CCCc2ccccc2)CC1CCO` (configuration not stated) the inhibition was -4.62% (inactive). For `[2H]C(CCOS(N)(=O)=O)c1ccccc1` (configuration not stated), the inhibition was -1.1% (inactive). In the case of `Cc1[nH]n(-c2ccccc2)c(=O)c1/C=N/NC(=O)c1ccoc1C`, the inhibition is reported as -3.48% (inactive). In the case of `O=C(O)C1CCN(c2ccc([N+](=O)[O-])cc2[N+](=O)[O-])CC1`, the inhibition is reported as -4.27% (inactive). For `COc1cccc(OCC(=O)NNC(=O)c2cnccn2)c1`, the inhibition was 0.44% (inactive). For `COc1ccc(NC(=O)c2sc3nc(C)nc(N4CCN(c5ccccn5)CC4)c3c2C)c(OC)c1`, the inhibition was -4.65% (inactive). `C/C(Cc1ccccc1)=N\NC(=O)CNC(=O)c1ccccc1Cl` was tested, and the inhibition was 6.33% (inactive). With `CCc1c(C)sc(NC(=O)c2cccs2)c1C(N)=O` the inhibition was -38.8% (inactive). In the case of `O=C(CSc1nc(Nc2ccccc2)nc(N2CCOCC2)n1)Nc1cc(Cl)ccc1O`, the inhibition is reported as 3.26% (inactive). With `CCOC(=O)c1c(/N=C/C2C(=O)CC(C)(C)CC2=O)sc(C)c1C` the inhibition was 28.8% (active). `O=C(NNC(=O)c1ccco1)Nc1ccccc1` was tested, and the inhibition was 48.6% (active). With `COc1ccc(CCNC(=O)c2ccc(CS(=O)(=O)c3ccc(Br)cc3)o2)cc1OC` the inhibition was -0.17% (inactive). `CCS(=O)(=O)C1=NSC2=NC(=O)/C(=C\c3ccc(OS(=O)(=O)c4ccccc4)cc3)C(=N)N21` was tested, and the inhibition was 5.46% (inactive). For `CC(C)=C(NC(=O)c1ccccc1)C(=O)N/N=C(\C)c1ccccc1O`, the inhibition was -2.21% (inactive). With `CCCc1nc2ccccc2c(=O)n1/N=C/c1ccc(O)c(O)c1` the inhibition was 53.2% (active). With `C/C(=N\NC(=O)c1ccoc1C)c1ccccc1O` the inhibition was 31.6% (active). In the case of `c1ccc2sc(NN=C3CCCC3)nc2c1`, the inhibition is reported as 43.7% (active). `O=C1C2CCCN2C(=O)N1CCCCN1CCN(c2cccc(C(F)(F)F)c2)CC1` (configuration not stated) was tested, and the inhibition was -6.19% (inactive). In the case of `O=C(Nc1ccccc1)/C(=C\c1ccco1)NC(=O)c1ccco1`, the inhibition is reported as 8.12% (inactive). `N#Cc1ccsc1NC(=O)CN1CCN(S(=O)(=O)c2cc(Cl)ccc2Cl)CC1` was tested, and the inhibition was -4.98% (inactive). In the case of `Cc1cc(C)c([N+](=O)[O-])cc1-c1ccc(/C=N/NC(=O)c2nonc2N)o1`, the inhibition is reported as 4.59% (inactive). With `CCN(c1cccc(C)c1)S(=O)(=O)c1ccc(-c2coc(C)n2)cc1` the inhibition was -0.79% (inactive). In the case of `Cc1ccc(C)n1NC(=O)c1ccc([N+](=O)[O-])cc1`, the inhibition is reported as 3.79% (inactive). `Cc1ccc(S(=O)(=O)N(CC(=O)NN=C2CCN(C)CC2)c2ccc(F)cc2)cc1` was tested, and the inhibition was -4.43% (inactive). With `COc1cc(/C=N/NC(=O)Cc2ccccc2)cc(OC)c1OC` the inhibition was 0.54% (inactive). With `Cc1ccc(C(=O)c2c(NC(=O)c3ccncc3)sc3c2CCCC3)cc1` the inhibition was -11.4% (inactive). In the case of `COc1cccc(-n2c(N)cc(=O)nc2SCC(=O)Nc2cc(C)on2)c1`, the inhibition is reported as -2.14% (inactive). In the case of `O=C(CSC(=S)N1CCOCC1)c1cc(Br)cc(Br)c1O`, the inhibition is reported as 44.3% (active). In the case of `COc1ccc2c(c1)C(C)=CC(C)(C)N2C(=O)Nc1ccccc1`, the inhibition is reported as 34.2% (active). `CC1CCN(C(=S)c2ccc(-c3ccc(Cl)cc3Cl)o2)CC1` was tested, and the inhibition was 4.16% (inactive). In the case of `O=C(N/N=C/c1ccco1)c1ccc(C(=O)N/N=C/c2ccco2)o1`, the inhibition is reported as 6.04% (inactive). `CCOC(=O)NNc1cc(C(F)(F)F)ccn1` was tested, and the inhibition was 49.5% (active). With `O=C(CN1CCOC1=O)N1CCCC(Nc2ccc(F)c(F)c2)C1` (configuration not stated) the inhibition was -0.1% (inactive). With `O=C(COc1ccccc1Cl)Nc1ccc(C(=O)c2ccc(C(=O)O)cc2)cc1` the inhibition was -8.1% (inactive). With `COc1ccc(C2C3=C(CCCC3=O)N(CC(=O)O)C3=C2C(=O)CCC3)cc1` the inhibition was 5.23% (inactive). `Cc1ccc(-n2c(C)nnc2SCC(=O)NC2CC2)cc1` was tested, and the inhibition was 6.7% (inactive). For `Cc1ccc(Nc2nnc(SCC(=O)c3cc4ccccc4o3)s2)cc1C`, the inhibition was 6.69% (inactive). `CC1=NN(c2ccc(Cl)c(C(=O)O)c2)C(=O)/C1=C/c1ccc(-c2ccccc2[N+](=O)[O-])o1` was tested, and the inhibition was 3.82% (inactive). For `CCOC(=O)CSc1nc2sc3c(c2c(=O)[nH]1)CC(C)(C)OC3`, the inhibition was 10.6% (inactive). `CCCc1cc(=O)oc2c(C)c(OCC(=O)N3CCC(C(=O)O)CC3)ccc12` was tested, and the inhibition was 5.91% (inactive). `CC1=C(C)C(=O)OC(C(C)C2CCC3C4CC=C5CC(OC6OC(COC7OC(CO)C(O)C(O)C7O)C(O)C(O)C6O)CC(O)C5(C)C4CCC23C)C1` (configuration not stated) was tested, and the inhibition was 3.15% (inactive). In the case of `O=C(CCC1CCCC1)N=C1SC2CS(=O)(=O)CC2N1Cc1ccccc1` (configuration not stated), the inhibition is reported as 9.31% (inactive). With `O=C(CCc1nnc2ccc(NCc3ccco3)nn12)Nc1cc(F)ccc1F` the inhibition was 26% (inactive). In the case of `CSCCC(NS(=O)(=O)c1ccc(C)cc1)C(=O)N1CCCC1` (configuration not stated), the inhibition is reported as -2.59% (inactive). `CCOC(=O)c1c(NC(=S)NC(=O)c2ccco2)sc2c1CCCC2` was tested, and the inhibition was 6.75% (inactive). In the case of `CC1CN(C(=O)CCC(=O)NCCCN2CCC(Cc3ccccc3)CC2)c2cc(Cl)ccc2O1` (configuration not stated), the inhibition is reported as -5.3% (inactive). For `CC(=O)N1CCN(CC(c2ccccc2)c2ccccc2)CC1`, the inhibition was -8.35% (inactive). In the case of `COc1ccc(-c2nonc2NC(=O)c2oc3ccc(F)cc3c2C)cc1OC`, the inhibition is reported as 2.64% (inactive). `CC(C)(C)c1ccc(C(CC(=O)O)NS(=O)(=O)Cc2ccccc2)cc1` (configuration not stated) was tested, and the inhibition was -3.96% (inactive). `O=C(Cc1ccccc1)NC(=S)Nc1ccc(N2CCCCC2)cc1` was tested, and the inhibition was -3.44% (inactive). In the case of `c1cnc(N2CCN(c3ccc4ccccc4n3)CC2)nc1`, the inhibition is reported as -7.11% (inactive). With `CSC(=S)N/N=C/c1c[nH]c2ccccc12` the inhibition was 9.14% (inactive). With `COc1cc(S(=O)(=O)Nc2ncn[nH]2)ccc1Cl` the inhibition was 51.4% (active). For `CCCCNc1ccc(C(=O)Nc2cccc(C)n2)cc1[N+](=O)[O-]`, the inhibition was -6.29% (inactive). In the case of `COc1ccc(N(Cc2cc3ccc(C)cc3[nH]c2=O)S(=O)(=O)c2ccccc2)cc1`, the inhibition is reported as 6.49% (inactive). In the case of `C/C(CC1CC(C)(C)OC1=O)=N/Nc1nc(-c2ccccc2)cs1` (configuration not stated), the inhibition is reported as 6.59% (inactive). With `Cc1ccc(OCc2n[nH]c(=S)n2-c2ccc(C)cc2)cc1` the inhibition was 14.1% (inactive). With `Cc1cc(C)cc(Oc2c(C(F)(F)F)oc3cc(OCC(=O)O)ccc3c2=O)c1` the inhibition was 0.89% (inactive). `CCn1c(SCC(=O)NNC(=O)c2ccc(OC)cc2)nnc1C(C)C` was tested, and the inhibition was 4.07% (inactive). With `Cc1ccc(S(=O)(=O)NNC(=O)Nc2cccc3ccccc23)cc1` the inhibition was 10.5% (inactive). In the case of `Cc1ccc(C(=O)Cn2cc([N+](=O)[O-])nc2C)cc1`, the inhibition is reported as 1.83% (inactive). For `O=C(CN1CCN(S(=O)(=O)c2cc(Cl)ccc2Cl)CC1)c1ccc(O)c(O)c1`, the inhibition was 71.5% (active). In the case of `CNc1nnc(-c2ccco2)s1`, the inhibition is reported as -6.9% (inactive). With `COc1ccc(CCOC(=O)CNC(=O)c2ccc(Cl)cc2Cl)cc1` the inhibition was 2.28% (inactive). In the case of `O=C(CN1CCN(c2ccc(O)cc2)CC1)Nc1ccc(-c2ccccc2)cc1`, the inhibition is reported as 42% (active). `CCn1ccnc1CNC(=O)CC1C(=O)NCCN1CCCc1ccccc1` (configuration not stated) was tested, and the inhibition was 7.75% (inactive). With `NC(=O)c1c(NC(=O)CSc2nc(N)cc(=O)[nH]2)sc2c1CCCC2` the inhibition was 8.38% (inactive). With `OCCN1CCN(C(=S)c2ccc(-c3ccccc3)cc2)CC1` the inhibition was 50% (active). With `Cc1ccccc1N1CCN(CC(=O)NCc2ccc(Cl)cc2)CC1` the inhibition was 4.87% (inactive). For `O=C(O)CC(CC(=O)N1CCOCC1)c1ccccc1` (configuration not stated), the inhibition was -1.93% (inactive). For `O=C1C2C3C=CC(C4CC34)C2C(=O)N1/N=C/c1ccc(-c2ccccc2[N+](=O)[O-])o1` (configuration not stated), the inhibition was -5.14% (inactive). `CCN(CC)c1ccc(/C=N/Nc2nc(C)cc(C)n2)c(O)c1` was tested, and the inhibition was 50.9% (active). `O=C1CC(c2ccccc2)=NN1c1ccc([N+](=O)[O-])cc1` was tested, and the inhibition was 0.8% (inactive). For `O=C(c1cnc(Cl)c(Cl)c1)N1CCN(S(=O)(=O)c2ccc(F)cc2)CC1`, the inhibition was -8.29% (inactive). In the case of `c1ccc2c(c1)OCC(c1nn3cnnc3s1)O2` (configuration not stated), the inhibition is reported as 55.2% (active). For `CCn1c(SCC(=O)Nc2ccc(Br)cc2)nc2sc3c(c2c1=O)CCN(C)C3`, the inhibition was 7.65% (inactive). For `COc1ccc(Cc2nnc(N/N=C/c3ccccc3O)[nH]c2=O)cc1OC`, the inhibition was 54.3% (active). For `CSc1nccc(NC(=O)c2ccc(C(C)(C)C)cc2)n1`, the inhibition was -0.09% (inactive). For `CC(=O)c1ccc(N2CCN(C(=O)C3CCN(S(=O)(=O)c4ccc5c(c4)CC(C)N5C(=O)C4CC4)CC3)CC2)cc1` (configuration not stated), the inhibition was -0.32% (inactive). In the case of `Cc1cc(NC(=O)CCC(=O)N(CC(=O)NC2CCCC2)c2ccc(F)cc2)no1`, the inhibition is reported as 1.92% (inactive). In the case of `Cc1ccc(Cc2cnc(NC(=O)/C(C#N)=C/c3ccc(-c4cccc([N+](=O)[O-])c4)o3)s2)cc1`, the inhibition is reported as 1.04% (inactive). With `Cc1cccc(C(=O)NC(=S)N(C)C2CCCCC2)c1` the inhibition was 7.02% (inactive). For `O=C(NCCO)C(=O)NCC(c1ccc2c(c1)OCO2)N1CCN(c2ccc(F)cc2)CC1` (configuration not stated), the inhibition was 2.98% (inactive). For `CC(/C=C/C1(O)C(C)CC(=O)CC1(C)C)OC1OC(CO)C(O)C(O)C1O` (configuration not stated), the inhibition was 49.9% (active). In the case of `O=C(COc1ccc([N+](=O)[O-])cc1Cl)Nn1cnnc1`, the inhibition is reported as 33% (active). In the case of `CCOc1ccccc1NC(=O)CCc1nnc2ccc(NCc3ccco3)nn12`, the inhibition is reported as 21.1% (inactive). In the case of `CC(=O)N(c1ccc2oc(=O)sc2c1)S(=O)(=O)c1ccc(C)cc1`, the inhibition is reported as 32.7% (active). `Cc1ccc(-n2c(N)c(C(=O)N3CCOCC3)sc2=S)c(C)c1` was tested, and the inhibition was 4.98% (inactive). `O=C(Nc1ccccc1)Nc1nc2ccccc2s1` was tested, and the inhibition was -14.5% (inactive). `Nc1ccc(C(=O)Nc2ccccc2N)cc1` was tested, and the inhibition was -8.23% (inactive).
